Screening data as filed in PubChem BioAssay.
BAZ2B block – blocks human BAZ2B | Q9UIF8 | AID 504333 | AlphaScreen BAZ2B-H3K14Ac peptide displacement | Potency, µM (highest dose often 114 µM), without a hit: top-dose activity change, negative = inhibition, hits mostly inhibitors | 360,000 tested, 4.4% active; note: potency is the fitted concentration of half-maximal effect; % is set by controls: 0 for no effect and ±100 for the full control effect; nearly all actives have a fitted effect of over 60% in size
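Inhibition is scored as reduced AlphaScreen emission. The BAZ2B/b-H3(5-23)K14Ac complex (50 nM each) in PBS pH 7.4, 0.01% Tween-20 meets compound (up to 110 uM) for 30 min at RT before bead addition.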
CtBP-E1A blk – CtBP/E1A binding inhibition | AlphaScreen GST-E1A/His-CtBP binding, 1536-well; active compounds read low | activity change, % (no concentration beside the values) | 340,000 tested, 0.49% active; in the data active = activity change below about -65%; inconclusive = mostly about -30% to -63%; note: % is set by controls: 0 for no effect and ±100 for the full control effect
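Protein mix (5X: 125 nM each GST-E1A, His-CtBP) was incubated with pinned compound 2 h at 37 deg C in dark, in 50 mM Tris pH 8.0 buffer with 300 mM NaCl. Glutathione donor and nickel acceptor beads followed; AlphaScreen signal read after 1 h.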
HP1b chromo inh – HP1-beta chromodomain-methylated histone interaction inhibition | P83916 | AlphaScreen HP1-beta / biotin-H3K9me3 peptide binding | Potency, µM (highest dose often 114 µM), for the others: top-dose activity change, negative = inhibition, actives largely listed as inhibitors | 390,000 tested, 0.56% active | AID 540317; note: potency is the fitted concentration of half-maximal effect; nearly all actives have a fitted effect of over 70% in size
Target sequence (P83916 whole entry, looked up): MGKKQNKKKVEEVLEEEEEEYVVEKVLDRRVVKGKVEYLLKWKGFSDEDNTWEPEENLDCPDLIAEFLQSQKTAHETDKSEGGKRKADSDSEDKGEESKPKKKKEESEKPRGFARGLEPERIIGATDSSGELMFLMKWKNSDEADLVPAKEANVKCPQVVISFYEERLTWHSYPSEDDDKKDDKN
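HP1-beta protein (50 nM final) preincubated 30 min at room temperature with biotinylated H3(1-18)K9me3 peptide (50 nM) in PBS pH 7.4, 0.01% Tween-20, then compound added for 30 min. AlphaScreen streptavidin donor/nickel chelate acceptor beads (10 ug/mL final), 30 min dark, luminescence read.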
G9a inh – blocks human histone lysine methyltransferase G9a; Q96KQ7; G9a H3K9 monomethylation, AlphaScreen, 2 h; Potency, µM (titrated, usually from 102 µM), inactives show at the top dose activity, negative = inhibition, hits mostly inhibitors; 350,000 tested, 8.8% active; AID 504332; note: potency is the fitted concentration of half-maximal effect; % is set by controls: 0 for no effect and ±100 for the full control effect; nearly all actives have a fitted effect of over 75% in size
Target sequence (Q96KQ7 913-1193 limits assumed): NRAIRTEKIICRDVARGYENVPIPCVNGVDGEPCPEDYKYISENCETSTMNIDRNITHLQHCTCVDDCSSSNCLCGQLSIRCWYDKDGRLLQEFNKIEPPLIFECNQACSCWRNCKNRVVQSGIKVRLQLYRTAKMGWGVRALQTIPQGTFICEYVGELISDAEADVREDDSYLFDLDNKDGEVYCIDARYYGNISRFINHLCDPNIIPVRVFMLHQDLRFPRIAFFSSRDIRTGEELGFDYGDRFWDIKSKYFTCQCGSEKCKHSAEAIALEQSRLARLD
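Methyltransferase reactions run at room temperature for 2 h (20 nM enzyme, 500 nM biotin-H3K9 peptide, 20 uM SAM) after a 15 min compound preincubation; product detected by AlphaScreen beads and anti-H3K9me1 antibody.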
JMJD2A Tudor inh – blocks the human JMJD2A Tudor domain. O75164. AlphaScreen JMJD2A-Tudor / H3K4me3 peptide binding. Potency, µM (series often up to 114 µM), without a hit: at the highest dose activity change, negative = inhibition, actives largely listed as inhibitors. 390,000 tested, 4.4% active; note: potency is the fitted concentration of half-maximal effect; % is set by controls: 0 for no effect and ±100 for the full control effect; nearly all actives have a fitted effect of over 50% in size
Six1-Eya2 blk – blocks human Six1 binding to Eya2; Q15475+O00167; AlphaScreen GST-Six1/His-Eya2 binding, biochemical; active compounds read low; activity change, % (test concentration not listed); 360,000 tested, 0.56% active; AID 651725; in the data active = activity change below about -65%; inconclusive = mostly about -30% to -63%; note: % is set by controls: 0 for no effect and ±100 for the full control effect
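AlphaScreen luminescence read after one hour at 37 °C in darkness. Pin-transferred compounds met GST-Six1 and His-Eya2 protein (5X stock 250 nM/500 nM) plus glutathione donor and Ni-chelate acceptor beads (5X, 50 ug/mL).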
Active calls of the source: *; ? = inconclusive; . = no result shown; ! = not active in a repeat; [ ] = dose if it differs, or a comment. Shown are actives, neighbours in structure and some others; about 10% of the full set was active somewhere. Unless noted, calls come from the whole dose curve; as a rule, active = well fitted inhibition curve with a large enough effect; inconclusive = small, poorly fitted or top-dose-only effect; inactive = no such curve, though single readings can be large or run the other way.

SMILES	BAZ2B block	CtBP-E1A blk	HP1b chromo inh	G9a inh	JMJD2A Tudor inh	Six1-Eya2 blk
Cc1ccc(N=Cc2c(O)c3ccccc3n(C)c2=O)cc1	13%	1	29%	32%[0.501 µM]	-19%	17
CCC(c1nnnn1Cc1ccc(OC)cc1)N1CCN(c2ccc(OC)cc2)CC1 (stereo not given)	35µM*	4	?	.	?	-16
CCOC(=O)c1ccc(S(=O)(=O)N2CCN(CC3CC=CCC3)CC2)cc1 (stereo not given)	3%	9	27%	-1%	-1%	0
COc1ccc(/C=N/NC(=O)Cn2nc(C)c([N+](=O)[O-])c2C)cc1	-3%	-1	11%	13%[59 µM]	79µM*	-7
C=CCN1C(=O)S/C(=C/c2ccc(Sc3nc4ccccc4[nH]3)o2)C1=O	-2%	-20	25%	2µM*	-16%	-8
COc1ccc(NC(=O)CN(C)CC(=O)NC2CCC(C)CC2)cc1 (stereo not given)	-1%	11	24%	-42%[12.7 µM]	-7%	3
CCOCCCn1c(=NC(=O)c2cccnc2)c(C(=O)OCC)cc2c(=O)n3ccccc3nc21	-27%	-6	10%	2%[59 µM]	50µM*!	-7
CCN1CCN(C(=S)NCCc2ccccc2)CC1	79µM*	-2	?	?	3.2µM*	5
O=C(CN1CCCCCCC1)N/N=C/c1ccc(F)c(F)c1	-37%	35	-37%	?	3.2µM*	21
CC(=O)c1cccc(NC(=O)NNC(=O)c2ccc(-c3ccccc3)cc2)c1	8%	0	14%	98%	-8%	3
Cc1ccc(C(=O)N(c2ccc(C)cc2)S(=O)(=O)c2ccc(Cl)cc2)cc1	3%	.	37%	10%[59 µM]	-6%	.
COCCCNC(=S)N/N=C/c1cccc(OC)c1O	6.3µM*	-92*	18%	.	?	-90*
Cc1ccc2nc(-c3ccc(N4CCOCC4)cc3)c(Nc3ccccc3C)n2c1	10µM*	.	?	13µM*	14µM*	.
COc1cccc(NC(=O)CN(C)C(=O)c2ccc(Cl)c(S(=O)(=O)N3CCCCCC3)c2)c1	10%	-26	-1%	71µM*	-22%	6
O=C(Nc1ccc(Cl)cc1)Nc1ccccn1	-5%	10	35%	1%	7%	2
CNC(=S)Nc1ccc(OC(F)(F)F)cc1	?	9	30%	-30%	3%	2
COc1cc(-c2csc(N3CCOCC3)n2)cc(OC)c1OC	?	-1	14%	56µM*	-24%	-11
Cn1c(C(=O)NCc2cccc(F)c2)cc2cc(S(=O)(=O)N3CCCCC3)ccc21	-11%	.	24%[57 µM]	11%[59 µM]	-20%	.
O=C(O)CSc1cccc[n+]1[O-]	-23%	2	6%	?	-18%	5
COc1ccc(-c2nnc(SCC(=O)Nc3cc(C)on3)n2N)cc1OC	-5%	-4	37%	50µM*	-17%	3
COc1ccc(N/C=C(\C#N)c2nc3ccccc3n2C)c(OC)c1	-5%	-22	?	3%	?	-28
C#CCOCCOCCOCCNc1nc(N2CCN(C(=O)[C@H](CCCCN)n3cc([C@@H](N)CC(C)C)nn3)CC2)nc(N2CCN(C(=O)[C@H](Cc3ccc(O)cc3)n3cc([C@@H](N)CC(C)C)nn3)CC2)n1	56µM*	-17	-7%	4%[12.7 µM]	79µM*	-4
C=C1CCN([C@H](C(=O)NCc2ccco2)C(C)C)S(=O)(=O)c2ccccc21	-11%	5	47%	20%[59 µM]	-19%	11
O=C(O)c1ccccc1N(Cc1ccccc1)C(=O)CO/N=C/c1ccccc1	-26%	-1	27%	?	-12%	-12
Cc1ccc(S(=O)(=O)N2CCN(Cc3ccccc3)CC2)c(C)c1NS(C)(=O)=O	-7%	.	33%	1%[59 µM]	-6%	.
SMILES	BAZ2B block	CtBP-E1A blk	HP1b chromo inh	G9a inh	JMJD2A Tudor inh	Six1-Eya2 blk
NC1=NN=C(N2N=C(c3ccc(Br)cc3)CC2(O)C(F)(F)F)n2ncnc2C1 (stereo not given)	1%	-8	26%	122%[59 µM]	-11%	?
COc1ccccc1NC(=O)C1=C(C)Nc2nc(SCc3ccccc3Cl)nn2C1c1ccncc1 (stereo not given)	3%	.	9%	6%[59 µM]	-18%	.
CCOC(=O)C1=C(C)Nc2ccccc2S1	40µM*	-24	?	.	?	-25
CS(=O)(=O)N1CCC2(CCN(c3ccccn3)CC2)CC1	.	.	.	3%[12.7 µM]	.	.
CCOC(=O)[C@]12CCC=C1N(Cc1ccccc1)C(=O)[C@H](CC(=O)NCc1cccs1)C2	.	2	.	.	.	-1
O=C(NCc1ccc2c(c1)OCO2)C(=O)NCC1CCCO1 (stereo not given)	0%	2	39%	17%[59 µM]	-5%	14
CC(=O)Nc1sc2c(c1C(c1ccc(F)cc1)N1CCOCC1)CCCC2 (stereo not given)	50µM*	-13	-32%	?	?	-18
Cn1nnnc1Sc1ncnc2scc(-c3cccc(N)c3)c12	.	.	.	.	-32%	.
COc1cccc(-n2cc(C(=O)Oc3cccc(C(F)(F)F)c3)c3ccccc3c2=O)c1	-2%	.	22%[57 µM]	49%[59 µM]	-17%	.
O=C(NCc1ccc(Cl)cc1)c1ccc(NC(=O)N2CC3CCCN3c3ccccc32)cc1 (stereo not given)	-38%	.	3%	10µM*	-23%	.
COc1cccc(-n2c(SC)nnc2-c2c[nH]c3ccccc23)c1	2%	-4	27%	?	-8%	-6
CCN(CCCNC(=O)CCn1c(=O)[nH]c2ccccc2c1=O)c1cccc(C)c1	-23%	-13	29%	10µM*	-11%[57.1 µM]	-8
CN1CCN(c2ncc3ncc(=O)n(-c4ccccc4)c3n2)CC1	.	.	.	23%[0.501 µM]	.	.
O=C(Nc1nnc(-c2ccncc2)o1)c1cccc(N2C(=O)CCC2=O)c1	.	-3	22%	?	6.3µM*	?
N/C(=N\NS(=O)(=O)c1ccccc1C(F)(F)F)c1ccccn1	-8%	.	57%	.	3%	-6
O=C1C(Br)=Cc2cccc3cccc1c23	25µM*	-5	-37%	?	?	?
O=C1CC(N2CCOCC2)=NN1c1ccc([N+](=O)[O-])cc1	-26%	0	-4%	.	-35%	27
CCOc1ccc(NC(=O)CN(C)C(=O)c2ccc(N3CCCCC3)c([N+](=O)[O-])c2)cc1OCC	?	-15	-32%	50µM*	?	-24
COc1cccc(CC(=O)Nc2sc3c(c2C(N)=O)CCCC3)c1	-13%	0	21%	40µM*	-3%	-11
CC(C)c1ccc(NC(=O)c2cccnc2)cc1	.	13	107%	7%[59 µM]	-6%	3
Cn1ncc(Cl)c1C(=O)Nc1nc2ccc(Cl)cc2s1	-4%	-8	-16%	7.9µM*	-10%	-7
